# Results filed as inconclusive are left out. Entries that show only a call come without a potency. Active and inactive are the calls of the source. Calls come from the whole dose curve; as a rule, active = well fitted inhibition curve with a large enough effect; inconclusive = small, poorly fitted or top-dose-only effect; inactive = flat fitted curve, though single readings scatter.
# Target: Luciferin 4-monooxygenase (Photuris pensylvanica) (UniProt Q27757)
# Test: Secondary Assay for Luciferase (Kinase-Glo TM) Inhibition Counterscreen
# Method in brief: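 Kinase-Glo firefly-type luciferase with 10 uM ATP in 50 mM imidazole pH 7.2, 50 mM KCl, 7 mM MgCl2, 0.01% Tween 20, 0.05% BSA. Luminescence read after 8 min at ambient temperature, normalized to DMSO and 40 uM SIB 1757, then Hill-fitted.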
# Potency is the fitted concentration of half-maximal effect.
row,SMILES,Potency
1,Cc1ccc(C)c(OC2=NS(=O)(=O)c3ccccc32)c1,inactive
2,O=C1CCc2cc(S(=O)(=O)Nc3ccccc3Cl)ccc2N1,inactive
3,Cc1ccccc1-c1nc(-c2ccccn2)no1,4.61 µM (active)
4,O=c1[nH]c2ccccc2n2c(-c3ccccc3)nnc12,inactive
5,Cc1ccc(NS(=O)(=O)c2ccc3c(c2)CCN(C(=O)C(F)(F)F)C3)cc1C,inactive
6,Cc1ccc(-c2cc3c(nn2)-c2ccccc2C3=O)cc1,5.8 µM (active)
7,COc1cc(/C=N/N2C(C)CCCC2C)cc(OC)c1O (centres undefined),inactive
8,O=C(Nc1cccc(O)c1)C(=O)Nc1ccccn1,20.6 µM (active)
9,COc1ccc2[nH]c3c4c(ccc3c2c1)C(=O)C=CC4=O,inactive
10,COC(=O)CSC1=NS(=O)(=O)c2ccccc21,inactive
11,Brc1ccc(N=Nc2ccc3ccccc3n2)cc1,7.3 µM (active)
12,Cc1ccsc1C(=O)Nc1nc2ccccc2[nH]1,16.3 µM (active)
13,COc1cccc(N2C(=O)c3ccccc3C2=O)n1,inactive
14,Cc1ccnc(NC(=O)c2ccc3c(c2)OCO3)c1,11.6 µM (active)
15,O=C(NC(=O)c1ccccc1)Nc1ccccn1,5.8 µM (active)
16,Cc1ccc(NS(=O)(=O)c2cc3c(cc2/C=C/c2ccccc2)NC(=O)CO3)cc1C,inactive
17,O=C1CCc2cc(S(=O)(=O)Nc3ccc(-c4ccccc4)cc3)ccc2N1,inactive
18,O=C1CCc2cc(S(=O)(=O)Nc3ccccn3)ccc2N1,inactive
19,O=C1c2ccccc2C(=O)N1c1cccc2ncccc12,inactive
20,O=C1c2ccccc2C(=O)N1c1ccc(Cl)cc1,inactive

row,SMILES,Potency
1,CSc1cc2c(s1)c1cnn(Cc3cccc(O)c3)c(=O)c1n2C,inactive
2,CNc1cccc(S(=O)(=O)N2CCN(S(=O)(=O)c3ccc4c(c3)OCCO4)CC2)c1,inactive
3,O=C1c2ccccc2C(=O)N1c1cccc(=O)[nH]1,inactive
4,O=C(c1ccccc1)n1c(=S)nc2ccccn21,5.17 µM (active)
5,O=C1CCc2cc(S(=O)(=O)Nc3cccnc3)ccc2N1,inactive
6,Cc1ccc(NS(=O)(=O)c2ccc3c(c2)N(C)CCO3)cc1C,inactive
7,Cc1ccc(NS(=O)(=O)c2cc3c(cc2N(C)C)NC(=O)CC3)cc1C,inactive
8,CC(C)(C)NC(=O)C(c1ccncc1)N(C(=O)Cn1nnc(-c2ccc(F)cc2)n1)c1ccccc1 (centres undefined),inactive
9,Cc1ccc(NS(=O)(=O)c2cc3c(cc2-c2ccccc2)NC(=O)CO3)cc1C,inactive
10,Cc1ccc(S(=O)(=O)/N=C2/C=C(Sc3ncn[nH]3)C(=O)c3ccccc32)c(C)c1,inactive
11,Cc1ccc(NS(=O)(=O)c2ccc(-c3ccccc3)cc2)cc1C,inactive
12,Cc1ccc(NS(=O)(=O)c2cc3c(cc2-c2ccco2)NC(=O)CO3)cc1C,inactive
13,O=C1c2ccccc2C(=O)N1c1noc2ccccc12,inactive
14,O=C(/C=C/c1ccc2c(c1)OCO2)c1ccccn1,5.8 µM (active)
15,Cc1ccc2c(c1)c1ccc3c(c1n2C)C(=O)C=CC3=O,inactive
16,c1ccc2nc(-c3nc4ccccc4[nH]3)ccc2c1,5.8 µM (active)
17,Cn1c2cc(S(C)=O)sc2c2cnn(Cc3cccc(N)c3)c(=O)c21 (centres undefined),inactive
18,O=C1CCc2cc(S(=O)(=O)Nc3cccc(-c4ccccc4)c3)ccc2N1,inactive
19,Cc1cc2c(s1)c1cnn(Cc3ccccc3F)c(=O)c1n2C,inactive
